Source: PubChem BioAssay
Sampled rows, rich in hits. Any-hit rate of the full collection: about 1.1%.
HTR5A inv ctr: inverse agonist of human HTR5A in OPRM1-OPRD1 counter-screen; 340,000 tested, 0.083% active; P47898; HTR5A cell line, luminescence, inverse agonism; inhibition, % at 9.3 µM; in the data active = inhibition mostly above about 23%, no sharp cut-off; inactive = mostly below about 18%
Target sequence (P47898 whole entry, looked up): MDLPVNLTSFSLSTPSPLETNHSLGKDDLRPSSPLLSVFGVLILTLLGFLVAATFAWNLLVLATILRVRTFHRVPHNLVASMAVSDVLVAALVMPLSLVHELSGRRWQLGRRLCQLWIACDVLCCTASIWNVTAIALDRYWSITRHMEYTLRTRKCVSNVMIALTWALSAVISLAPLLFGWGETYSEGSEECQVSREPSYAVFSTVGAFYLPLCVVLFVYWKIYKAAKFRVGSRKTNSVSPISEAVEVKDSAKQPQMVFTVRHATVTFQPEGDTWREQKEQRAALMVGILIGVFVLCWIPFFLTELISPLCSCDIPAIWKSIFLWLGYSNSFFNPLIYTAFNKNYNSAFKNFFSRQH
HTR5A ag ctr: activates human HTR5A in OPRM1-OPRD1 agonist counter-screen; 340,000 tested, 0.61% active; P47898; AID 504692; activation, % at 9.3 µM; HTR5A agonist assay, luminescence, cell-based; in the data active = activation mostly above about 9.5%, no sharp cut-off; inactive = mostly below about 7.6%
OPRM1-OPRD1 inv: mu-delta opioid heterodimer inverse agonism | P35372+P41143 | cell-based MOR-DOR heterodimer luminescence | inhibition, % at 9.3 µM | 340,000 tested, 0.21% active | AID 504357; in the data active = inhibition above about 22%, passing the limit was not always enough
OPRM1-OPRD1 ag: OPRM1-OPRD1 heterodimerization agonism; P35372+P41143; cells, luminescence; activation, % at 9.3 µM; 340,000 tested, 0.3% active; in the data active = activation above about 18%
Each line names hits and unclear results; the compound was inactive in the other large screens.

COC(=O)[C@]1(Cc2ccccc2)N[C@H](CN(C)S(=O)(=O)c2ccc(-c3ccccc3)cc2)[C@@H]2C(=O)N(Cc3ccccc3)C(=O)[C@@H]21	none
Cc1ccc(C)c(NC(=O)CN(C)C(=O)C2COc3ccccc3O2)c1 (configuration not stated)	none
CC(=O)OC[C@H]1O[C@@H](Oc2cc3ccc(=O)oc3cc2OC(C)=O)[C@H](OC(C)=O)[C@@H](OC(C)=O)[C@@H]1OC(C)=O	none
COc1cc(/C=C/C(=O)OCC(=O)N2c3ccccc3NC(=O)C2(C)C)cc(OC)c1OC	none
O=C(Nc1ccccc1N1CCCC1)c1cc(=O)[nH]c2ccccc12	none
CCOC(=O)c1ccc(N=c2sc(C(=O)OC)cc(=O)n2Cc2ccco2)cc1	HTR5A ag ctr 14
CCOC(=O)C1=C(C)N(CCCC(=O)O)C(=O)NC1c1ccccc1 (configuration not stated)	none
CCOc1cccc2sc(N(CCN(C)C)C(=O)/C=C/c3cccs3)nc12	HTR5A ag ctr 13.1
COc1cc(C(=O)O)cc(Br)c1OC1CCCC1	HTR5A ag ctr 11.1
CCC1Nc2ncnc(N3CCN(c4ccccc4)CC3)c2N(Cc2ccccc2)C1=O (configuration not stated)	HTR5A inv ctr 49, OPRM1-OPRD1 inv 60
CCOC(=O)/C(=C\c1cccnc1)C(=O)c1cc(C(C)=O)c(Nc2ccccc2)s1	OPRM1-OPRD1 inv 32.7
COCc1ccc(CN2CCCC(C(=O)Nc3ccc(-c4cccc(OC)c4)cc3)C2)o1 (configuration not stated)	HTR5A ag ctr 11.6
CCOC(=O)CNC(=O)CSc1nc2nc(C)c(Br)cc2[nH]1	HTR5A ag ctr 13
COC(=O)[C@H](Cc1ccccc1)NC(=O)Cn1ccc(NC(=O)OCc2ccccc2)nc1=O	none
CC(=O)N1CCN(c2ncnc3sc(-c4ccccc4)cc23)CC1	none
CSc1nc(N)nc(SCC(=O)C23CC4CC(CC(C4)C2)C3)c1C#N	HTR5A ag ctr 12
O=C(OCC(=O)N1N=C(c2ccc(Cl)cc2)CC1c1ccco1)c1cncc(Br)c1 (configuration not stated)	none
O=C1Nc2ccccc2/C1=N\N1CCOCC1	none
CC(NC(=O)c1ccccc1)c1nnc(SCC(=O)NC2CCCC2)n1C (configuration not stated)	none
COc1ccc(C(=O)COC(=O)CCN2C(=O)C3CC=CCC3C2=O)c(OC)c1 (configuration not stated)	none
Cc1ccc(-n2nc(C)c3c2C(Br)C(C)(C)CC3=O)nc1 (configuration not stated)	none
Cc1cc(C)c2c(c1)CC(C)(C)CC2=O	HTR5A ag ctr 9.2
COc1ccccc1CN=C1NC(=O)C(CC(=O)Nc2ccc(C(C)=O)cc2)S1 (configuration not stated)	HTR5A ag ctr 13
CCCNC(=S)N1CCN(Cc2ccc3c(c2)OCO3)CC1	HTR5A ag ctr 12
COC(=O)c1c(N2C(=O)Nc3ccccc3N2O)sc(C)c1C	none
CCOc1ccc2noc3c2c1C(=O)c1ccccc1-3	none
COc1ccc(CC2NCCC3(O)CCCCC23)cc1 (configuration not stated)	none
C/C(=N/N=C/c1ccccc1O)c1ccccc1O	HTR5A ag ctr 10
CN(CCNC(=O)C1CCN(c2ncnc3c2nc2n3CCCCC2)CC1)Cc1ccccc1	HTR5A ag ctr 11.1
CSc1ccccc1NC(=O)COC(=O)CCC(=O)c1ccc(F)cc1	HTR5A ag ctr 8.4
COc1ccc(-n2c(C)cc(/C=C3/SC(=S)N(C)C3=O)c2C)cc1	none
Cc1ccc(/C=C/C(=O)OCC(=O)NCc2cccs2)o1	none
Cc1cccnc1CCNC(=O)c1ccc(OC2CCN(Cc3ccccn3)CC2)cc1	none
Cc1ccccc1OCCc1c(C)[nH]c(=S)[nH]c1=O	HTR5A ag ctr 12
Cc1ccc(NC(=S)NCC2CCN(C(C)c3ccccc3)C2)cc1 (configuration not stated)	none
COC(=O)c1nc2nc(-c3cccs3)cc(C(F)(F)F)n2n1	HTR5A ag ctr 11
Cc1cc(=O)[nH]c(SCC(=O)Nc2ccc(Br)cn2)n1	HTR5A ag ctr 13
c1ccc(N2CCN(c3ncnc4c3oc3ccccc34)CC2)cc1	HTR5A ag ctr 14
CC1CCC(NC(=O)CCS(=O)(=O)c2ccc3c(c2)CCN3C(=O)C2CC2)CC1 (configuration not stated)	HTR5A ag ctr 10.2
